Data on 19 compounds can be found in PubChem BioAssay.

The target in test [1] is Nuclear receptor coactivator 3 (Homo sapiens) (UniProt Q9Y6Q9). Kind of test: SRC3 coactivator transcriptional activity inhibitors, confirmation, cell-based, luminescence, quadruplicate (AID 588792).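 Further: 0% = DMSO treated cells and 100% = gossypol at 36 µM.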 Conditions: HEK293 GAL4-SRC3 luciferase reporter, at 3.6 µM, stronger effect = higher value. Background: Reporter assays use an easily measured gene product as a stand-in for the process of interest.

Test [2] relates to transactivating tegument protein VP16 (Human herpesvirus 1), Gal4-VP16 luciferase reporter. As to the kind of experiment: VP16 transactivation inhibitors, counter-screen for SRC3 inhibitor project, cell-based, luminescence, high throughput (AID 588794; in the data active means inhibition above about 30%). Particulars: mammalian cells, VP16-driven luciferase reporter luminescence; at 3.6 µM; stronger effect = higher value. (In general: A counterscreen serves to expose hits that act by an unwanted route or on another target.)

For test [3], the target named is Nuclear receptor coactivator 1 (Homo sapiens) (UniProt Q15788). Kind of test: SRC1 coactivator transcriptional activity inhibitors, confirmation, cell-based, luminescence, quadruplicate (AID 588820;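 active means mean inhibition above 46.68%, the untreated control wells mean plus 3 SD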;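 further: 0% = DMSO wells and 100% = gossypol 36 µM treated wells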). Conditions: HEK293 GAL4-SRC1 luciferase reporter, at 3.6 µM, stronger effect = higher value.
Test [4] in a line: VP16 transactivation inhibitors, counter-screen for SRC1 inhibitor project, cell-based, luminescence, high throughput (AID 588824; in the data active means inhibition above about 25%). Conditions: cell-based VP16 transactivation luciferase luminescence; at 3.6 µM; stronger effect = higher value.
The nature of test [5]: StAR promoter reporter inhibitors, counter-screen for LRH-1 inverse agonist project, cell-based, luminescence, high throughput (AID 651611; in the data active means inhibition above about 28%). Conditions: StAR promoter luciferase reporter counterscreen, at 3.6 µM, stronger effect = higher value.
Test [6] addresses Nuclear receptor subfamily 5 group A member 2 (Homo sapiens) (UniProt O00482). As to the kind of experiment: LRH-1 (NR5A2) inverse agonists, retest, confirmation, cell-based, luminescence (AID 651613; in the data active means inhibition above about 42%;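 further: HEK293T cells co-transfected with LRH-1 and StAR promoter luciferase reporter; 0% = vehicle wells and 100% = parental cells lacking receptor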). Particulars: cell-based LRH-1 luciferase reporter, inverse agonism; at 3.6 µM; stronger effect = higher value.
Test [7] addresses Steroidogenic factor 1 (Homo sapiens) (UniProt Q13285). As to the kind of experiment: SF1 (NR5A1) inverse agonists, counter-screen for LRH-1 inverse agonist project, cell-based, luminescence, high throughput (AID 651614; in the data active means inhibition above about 44%;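 further: cells cotransfected with StAR promoter reporter and SF1 expression vector; 0% = vehicle on cells with receptor and 100% = vehicle on cells lacking receptor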). Conditions: cell-based SF1 luciferase reporter, at 3.6 µM, stronger effect = higher value.
Test [8] in a line: VP16 transactivation reporter inhibitors, counter-screen for LRH-1 inverse agonist project, cell-based, luminescence, high throughput (AID 651615; in the data active means inhibition above about 33%). Particulars: Gal4-VP16 luciferase reporter cells, at 3.6 µM, stronger effect = higher value.
Test [9] concerns transactivating tegument protein VP16 (Human herpesvirus 1). As to the kind of experiment: VP16 transactivation reporter inhibitors, counter-screen for SRC2 inhibitor project, cell-based, luminescence, single concentration (AID 652007; in the data active means inhibition above about 36%). Conditions: cell-based VP16 transactivation luciferase reporter, at 8.9 µM, stronger effect = higher value.
The target of test [10] is Nuclear receptor coactivator 2 (Homo sapiens) (UniProt Q15596). Kind of test: SRC2 coactivator transcriptional activity inhibitors, confirmation, cell-based, luminescence, HEK293, triplicate (AID 652008;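 active means mean inhibition above 46.5%, the solvent-only control mean plus 3 SD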;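 further: 0% = DMSO-treated cells and 100% = Gossypol at 36 µM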). Conditions: HEK293 GAL4-SRC2 luciferase reporter, at 8.9 µM, stronger effect = higher value.
Test [11] can be described thus: growth loss of phage-infected RecBCD+ E. coli, confirmation, RecBCD inhibitor project, absorbance, E. coli V66, T4 gene 2 phage (AID 651982;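 active means mean inhibition over triplicates exceeding the hit threshold derived in the original primary screen, cut at about 11% in these data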). Particulars: E. coli V66 + T4 2- phage, growth OD; at 11.9 µM; stronger effect = higher value.
The nature of test [12]: E. coli viability inhibition, counter-screen for RecBCD inhibitor project, absorbance, high throughput (AID 651983; in the data active means inhibition above about 20%;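 further: E. coli strain V66 grown with compound alone and no phage infection; 0% = bacteria with DMSO vehicle only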). Particulars: absorbance (OD) growth, at 11.9 µM, stronger effect = higher value.
Test [13] is described as follows: growth loss of phage-infected AddAB-carrying E. coli, confirmation, counter-screen for RecBCD inhibitor project, absorbance, E. coli V3065, T4 phage (AID 651984;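 active means mean inhibition above the solvent-only control wells' mean plus 3 SD, cut at about 22% in these data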;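 further: higher means less bacterial growth from phage killing when AddAB is blocked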). Particulars: E. coli expressing H. pylori AddAB + T4 phage, OD growth; at 11.9 µM; stronger effect = higher value; gene 2 mutant T4, recBCD-deleted host.

For orientation: inhibition means the change of the read-out against control, counted positive when it falls.

Unmarked numbers belong to inactive results. Some of the results follow. Calls of active or inactive are those of the source.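 How the source made its calls, unless noted: active means mean inhibition over 43.08%, the solvent-only control mean plus 3 SD; inactive means the rest.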

Sequence of Nuclear receptor coactivator 2 (Homo sapiens) (Q15596 whole entry, looked up, the tested form may be a part): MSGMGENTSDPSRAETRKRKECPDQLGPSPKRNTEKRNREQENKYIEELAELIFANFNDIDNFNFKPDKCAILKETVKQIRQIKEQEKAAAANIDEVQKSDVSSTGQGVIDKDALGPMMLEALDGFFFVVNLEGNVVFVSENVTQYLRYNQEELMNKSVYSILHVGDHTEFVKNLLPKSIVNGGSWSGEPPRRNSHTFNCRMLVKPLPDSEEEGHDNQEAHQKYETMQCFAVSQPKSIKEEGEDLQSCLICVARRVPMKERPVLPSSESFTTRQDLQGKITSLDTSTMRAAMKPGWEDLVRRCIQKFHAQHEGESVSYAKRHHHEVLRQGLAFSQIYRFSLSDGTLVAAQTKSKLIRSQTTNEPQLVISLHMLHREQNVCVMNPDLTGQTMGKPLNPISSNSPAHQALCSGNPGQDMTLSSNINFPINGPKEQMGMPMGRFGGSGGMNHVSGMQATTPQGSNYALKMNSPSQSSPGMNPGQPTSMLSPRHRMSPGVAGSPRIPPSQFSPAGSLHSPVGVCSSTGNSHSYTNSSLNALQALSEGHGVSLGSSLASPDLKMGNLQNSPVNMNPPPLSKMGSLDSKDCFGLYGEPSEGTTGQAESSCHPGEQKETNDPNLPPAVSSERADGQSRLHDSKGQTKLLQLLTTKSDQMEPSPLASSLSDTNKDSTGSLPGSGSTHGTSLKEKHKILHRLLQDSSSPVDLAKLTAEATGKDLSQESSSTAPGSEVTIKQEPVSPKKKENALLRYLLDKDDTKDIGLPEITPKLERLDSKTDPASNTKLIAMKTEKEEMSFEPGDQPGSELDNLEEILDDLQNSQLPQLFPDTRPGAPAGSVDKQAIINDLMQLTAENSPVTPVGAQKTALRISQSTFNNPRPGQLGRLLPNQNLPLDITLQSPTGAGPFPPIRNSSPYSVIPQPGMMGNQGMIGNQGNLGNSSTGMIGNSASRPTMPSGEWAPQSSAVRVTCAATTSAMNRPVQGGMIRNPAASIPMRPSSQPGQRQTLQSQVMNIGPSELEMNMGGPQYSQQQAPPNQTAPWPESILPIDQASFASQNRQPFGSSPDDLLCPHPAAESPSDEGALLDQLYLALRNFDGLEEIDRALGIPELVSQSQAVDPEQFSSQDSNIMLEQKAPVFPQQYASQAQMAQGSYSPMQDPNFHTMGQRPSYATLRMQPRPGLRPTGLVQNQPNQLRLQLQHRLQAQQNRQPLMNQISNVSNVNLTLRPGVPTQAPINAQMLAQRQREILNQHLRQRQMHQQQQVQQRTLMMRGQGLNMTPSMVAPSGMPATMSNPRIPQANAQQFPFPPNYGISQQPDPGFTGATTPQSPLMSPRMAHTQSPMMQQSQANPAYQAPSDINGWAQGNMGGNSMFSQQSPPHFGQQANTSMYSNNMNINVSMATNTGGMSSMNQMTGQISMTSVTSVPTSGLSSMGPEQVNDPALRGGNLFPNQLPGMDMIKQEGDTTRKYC
Sequence of Nuclear receptor subfamily 5 group A member 2 (Homo sapiens) (O00482 whole entry, looked up): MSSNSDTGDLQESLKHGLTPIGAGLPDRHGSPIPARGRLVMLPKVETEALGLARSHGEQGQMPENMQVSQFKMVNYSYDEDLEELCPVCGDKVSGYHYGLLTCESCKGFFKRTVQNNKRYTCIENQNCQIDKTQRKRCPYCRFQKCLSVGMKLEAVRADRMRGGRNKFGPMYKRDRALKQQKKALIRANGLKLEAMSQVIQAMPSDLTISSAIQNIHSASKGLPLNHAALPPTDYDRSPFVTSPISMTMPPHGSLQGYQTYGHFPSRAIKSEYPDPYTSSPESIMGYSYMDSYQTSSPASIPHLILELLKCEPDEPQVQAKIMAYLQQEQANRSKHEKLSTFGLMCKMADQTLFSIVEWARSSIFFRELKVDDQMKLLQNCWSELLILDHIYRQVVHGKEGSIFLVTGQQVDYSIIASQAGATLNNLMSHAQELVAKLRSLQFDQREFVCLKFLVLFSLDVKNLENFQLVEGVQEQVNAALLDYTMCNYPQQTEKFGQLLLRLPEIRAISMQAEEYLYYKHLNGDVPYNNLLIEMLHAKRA
Sequence of Nuclear receptor coactivator 1 (Homo sapiens) (Q15788 whole entry, looked up, the tested form may be a part): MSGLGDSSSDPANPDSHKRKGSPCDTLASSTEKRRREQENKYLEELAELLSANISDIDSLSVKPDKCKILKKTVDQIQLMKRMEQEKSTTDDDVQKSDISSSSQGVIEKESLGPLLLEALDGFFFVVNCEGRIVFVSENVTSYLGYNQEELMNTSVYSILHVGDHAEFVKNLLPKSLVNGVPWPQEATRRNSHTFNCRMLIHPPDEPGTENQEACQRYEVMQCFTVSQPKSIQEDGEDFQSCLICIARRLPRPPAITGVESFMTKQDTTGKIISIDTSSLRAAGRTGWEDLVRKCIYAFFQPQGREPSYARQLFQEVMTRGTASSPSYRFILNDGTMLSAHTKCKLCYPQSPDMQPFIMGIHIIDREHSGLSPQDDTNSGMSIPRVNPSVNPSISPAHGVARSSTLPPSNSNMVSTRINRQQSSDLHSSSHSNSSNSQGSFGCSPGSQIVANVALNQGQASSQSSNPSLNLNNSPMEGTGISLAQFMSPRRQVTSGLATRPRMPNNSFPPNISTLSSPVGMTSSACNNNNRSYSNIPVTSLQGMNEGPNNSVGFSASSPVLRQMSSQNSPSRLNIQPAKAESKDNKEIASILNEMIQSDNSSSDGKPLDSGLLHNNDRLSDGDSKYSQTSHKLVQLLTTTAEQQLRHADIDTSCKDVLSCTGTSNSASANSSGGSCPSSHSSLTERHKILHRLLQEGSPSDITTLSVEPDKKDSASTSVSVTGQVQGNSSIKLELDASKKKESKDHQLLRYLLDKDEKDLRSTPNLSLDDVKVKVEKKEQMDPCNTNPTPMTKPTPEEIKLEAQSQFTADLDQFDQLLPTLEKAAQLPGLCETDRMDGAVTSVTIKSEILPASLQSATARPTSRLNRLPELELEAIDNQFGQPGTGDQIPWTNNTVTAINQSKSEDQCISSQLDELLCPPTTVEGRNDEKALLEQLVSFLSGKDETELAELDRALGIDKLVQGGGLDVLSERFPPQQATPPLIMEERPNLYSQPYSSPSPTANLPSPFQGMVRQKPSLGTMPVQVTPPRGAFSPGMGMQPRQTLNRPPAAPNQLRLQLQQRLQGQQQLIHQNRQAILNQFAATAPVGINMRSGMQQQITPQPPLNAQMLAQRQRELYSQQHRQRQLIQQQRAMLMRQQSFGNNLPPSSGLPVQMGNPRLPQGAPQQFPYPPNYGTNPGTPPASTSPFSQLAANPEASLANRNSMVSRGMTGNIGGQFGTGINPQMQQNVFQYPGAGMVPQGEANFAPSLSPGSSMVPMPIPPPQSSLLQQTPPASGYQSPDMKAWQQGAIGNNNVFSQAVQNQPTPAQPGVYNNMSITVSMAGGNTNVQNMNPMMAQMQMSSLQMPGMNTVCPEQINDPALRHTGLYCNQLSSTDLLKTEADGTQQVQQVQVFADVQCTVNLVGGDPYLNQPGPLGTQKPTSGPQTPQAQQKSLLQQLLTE
Sequence of Nuclear receptor coactivator 3 (Homo sapiens) (Q9Y6Q9 whole entry, looked up, the tested form may be a part): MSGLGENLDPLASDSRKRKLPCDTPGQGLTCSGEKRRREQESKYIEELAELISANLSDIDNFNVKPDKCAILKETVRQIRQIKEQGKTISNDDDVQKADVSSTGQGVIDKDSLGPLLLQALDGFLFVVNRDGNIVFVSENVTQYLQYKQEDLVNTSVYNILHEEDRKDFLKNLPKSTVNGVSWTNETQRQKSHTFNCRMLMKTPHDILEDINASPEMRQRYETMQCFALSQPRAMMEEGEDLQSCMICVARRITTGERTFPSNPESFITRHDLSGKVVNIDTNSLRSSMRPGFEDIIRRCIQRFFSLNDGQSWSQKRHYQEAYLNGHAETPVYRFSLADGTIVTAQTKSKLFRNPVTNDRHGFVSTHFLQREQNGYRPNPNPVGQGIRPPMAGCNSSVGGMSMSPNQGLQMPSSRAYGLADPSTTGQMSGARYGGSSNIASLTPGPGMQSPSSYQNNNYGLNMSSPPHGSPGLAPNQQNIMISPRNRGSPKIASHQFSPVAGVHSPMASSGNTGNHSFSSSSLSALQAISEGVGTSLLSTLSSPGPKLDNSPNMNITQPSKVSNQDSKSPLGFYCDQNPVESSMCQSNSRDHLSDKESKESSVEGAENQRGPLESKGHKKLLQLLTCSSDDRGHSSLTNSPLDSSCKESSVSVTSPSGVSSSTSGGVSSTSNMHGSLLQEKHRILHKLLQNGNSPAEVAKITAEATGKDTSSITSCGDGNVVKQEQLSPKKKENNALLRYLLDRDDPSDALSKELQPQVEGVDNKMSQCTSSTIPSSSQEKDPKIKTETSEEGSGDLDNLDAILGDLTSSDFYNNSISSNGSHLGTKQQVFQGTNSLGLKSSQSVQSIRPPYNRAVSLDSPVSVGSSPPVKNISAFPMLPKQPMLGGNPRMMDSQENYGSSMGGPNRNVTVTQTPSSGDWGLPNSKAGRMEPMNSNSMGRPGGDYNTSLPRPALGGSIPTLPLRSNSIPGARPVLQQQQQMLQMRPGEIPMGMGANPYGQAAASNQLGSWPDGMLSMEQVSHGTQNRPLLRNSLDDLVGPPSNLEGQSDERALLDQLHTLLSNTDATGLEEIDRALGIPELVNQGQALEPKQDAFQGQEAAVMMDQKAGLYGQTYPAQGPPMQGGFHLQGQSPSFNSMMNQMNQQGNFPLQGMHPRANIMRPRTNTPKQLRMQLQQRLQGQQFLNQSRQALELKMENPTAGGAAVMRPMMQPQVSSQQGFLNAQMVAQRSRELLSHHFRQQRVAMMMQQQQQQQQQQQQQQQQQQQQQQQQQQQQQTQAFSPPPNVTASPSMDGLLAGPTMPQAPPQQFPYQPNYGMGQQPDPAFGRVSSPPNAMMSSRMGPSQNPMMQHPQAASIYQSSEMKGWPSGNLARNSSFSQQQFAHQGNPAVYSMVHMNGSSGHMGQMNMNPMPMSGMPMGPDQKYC

`Clc1ccc(-n2ncc3c(N4CCCCCC4)ncnc32)cc1`: the inhibition in test [1] was 77% (active); in [2], 69.2% (active); in test [3] it was 52.9% (active); in test [4], 54.3% (active); in test [5], 71% (active); in test [6] it was 24.8%. Also, the inhibition in test [7] was 65.8% (active); in [8] it was 43% (active); in [9], 57.4% (active); in [10], 84.6% (active).
Regarding `CCOc1ccc(/C=C2\SC(=S)N(CCC(=O)O)C2=O)cc1`, the inhibition in test [1] was 29%; in test [2], -33.1%; in test [3], 39.5%; in test [4], -38.8%; in test [9] it was -7.9%; in test [10], 84.6% (active).
`Cc1nc2cc(N3CCN(C)CC3)c(NC(=O)Cc3ccccc3)cc2c(=O)n1Cc1ccccc1`: the inhibition in test [1] is 17.6%; in test [2], 10.3%; in [3], -11.5%; in [4], -3.19%; in [9], 4.08%; in test [10] it was 34.5%.
In the case of `c1csc(CNc2ncnc3ccc(-c4ccoc4)cc23)c1`, the inhibition in test [1] is 62.6% (active); in test [2], 41.1% (active); in test [3], 34.6%; in test [4] it was 37% (active); in [9], 5.65%; in test [10], 37.1%.
`O[C@@H]1[C@@H](O)C=C2CCN3Cc4cc5c(cc4[C@H]1C23)OCO5` (some centres undefined): the inhibition in test [1] is 84.3% (active); in test [2] it was 77.5% (active); in test [3] it was 48.1% (active); in test [4], 76.7% (active); in test [6] it was 105% (active); in test [7], 93.4% (active). Also, the inhibition in test [9] was 15.7%; in test [10] it was -13.8%.
As to `C=C1C(=O)C2=CC1CCC(=O)C1(C)CCC(OC(C)=O)C(C)(C)C1CC2O` (centres undefined), the inhibition in test [1] is 35.4%; in [2], 53.2% (active); in [3] it was 8.46%; in [4] it was 51.3% (active); in [5], 30.3% (active); in test [6], 3.03%. For the same compound, the inhibition in [7] is 33.2%; in test [8], 56.1% (active); in [9] it was 33.9%; in test [10], 41.2%.
Consider `CCn1c2ccccc2c2cnc(N=CN(C)C)c(C#N)c21`, for which the inhibition is 32% in test [1]; 19.6% in test [2]; 28.3% in test [3]; 21.4% in test [4]; -28.4% in test [9]; -0.33% in [10].
As for `c1cc(-c2cnc3cccnn23)c2cccnc2c1`, the inhibition was 65.8% (active) in [1]; 42.7% (active) in [2]; 57.9% (active) in test [3]; 40.2% (active) in test [4]; -9.33% in [9]; 26.5% in test [10].
As for `Cn1nc(C(F)(F)F)c(C#N)c1N1CCN(c2ccc(F)cc2)CC1`, the inhibition in test [1] was 36.7%; in test [2], 31.8% (active); in test [3] it was 36.7%; in test [4], 25.1%; in test [9], -6.8%; in test [10], 48.8% (active).
For the compound `CNc1ncnc(Sc2nc(N)nc3nc[nH]c23)c1[N+](=O)[O-]`, the inhibition is 47.1% (active) in [1]; 20.2% in test [2]; 26.8% in test [3]; 14.4% in test [4]; 52.6% (active) in [6]; 25.1% in test [7].
With `O=C1NC(=S)N/C1=C/c1cccnc1`, the inhibition was 39.1% in test [1]; 32% (active) in test [2]; 44.9% in test [3]; 31.8% (active) in test [4]; -3.45% in test [9]; 43.8% in test [10].
With `Cc1ccc(/C=N/NC(=O)C2=NNC(c3ccccc3)(c3ccccc3)C2)c(O)c1`, the inhibition in test [1] is 71.4% (active); in test [2] it was 57.5% (active); in [3] it was 45.4%; in [4], 51.8% (active); in test [11] it was 3.86%; in [12], 5.88%. The inhibition in test [13] is 5.05%.
On to `Cc1ccc(OCC(=O)c2cc(C)n(Cc3cccs3)c2C)c([N+](=O)[O-])n1`, for which the inhibition is 21% in [1]; 8.55% in test [2]; 24% in [3]; 14.2% in test [4]; 10.7% in test [9]; 52.2% (active) in test [10].
Take `CC(C)CCCCCCCCCCCCC(=O)NCC(=O)NC1C(C)OC(Nc2ncnc3nc[nH]c23)C(O)C1O` (centres undefined): the inhibition was 98.9% (active) in [1]; 98.8% (active) in test [2]; 96.6% (active) in test [3]; 98.8% (active) in test [4]; 94.7% (active) in test [5]; 111% (active) in test [6]. For the same compound, the inhibition is 97.7% (active) in test [7], 95.8% (active) in test [8], 76.9% (active) in [9] and 72.2% (active) in test [10].
For `COc1ccc(/C=C2/SC(=S)N(CCCC(=O)Nc3ccccc3C(=O)O)C2=O)cc1`, the inhibition in test [1] was 22%; in test [2], 11.6%; in [3], -7.34%; in test [4], 7.32%; in test [9], 66.5% (active); in test [10] it was 72.3% (active).
As to `CCOC(=O)c1cccc(NS(=O)(=O)c2ccc(NC(C)=O)cc2)c1`, the inhibition is 43.5% (active) in test [1]; 35.8% (active) in test [2]; 40.5% in test [3]; 26.5% (active) in test [4]; -6.82% in [9]; 40.8% in test [10].
For the compound `COc1ccc(-c2cncnc2-c2ccc(OC)cc2O)cc1`, the inhibition in [1] is 58.9% (active); in [2], 36.3% (active); in test [3], 57.1% (active); in test [4], 35% (active); in [9] it was 14.3%; in test [10], 42.5%.
As to `Brc1cccc(CSc2nnc(-c3ccncc3)o2)c1`, the inhibition in test [1] is 45.8% (active); in [2], 35.2% (active); in test [3], 44.4%; in test [4], 26.9% (active); in [9] it was 0.08%; in test [10], 27.6%.
In the case of `CCOC(=O)NNC(=O)CCn1c2c(c3ccccc31)CCCC2`, the inhibition is 54.1% (active) in test [1]; 43.4% (active) in test [2]; 51.3% (active) in test [3]; 37% (active) in test [4]; 1.39% in test [9]; 39.1% in test [10].
